“And” between values parts separate entries of the source, which are not always exact repeats. Identical values can stand only once. Records with an inconclusive call do not appear. The source made the active and inactive calls. How the source made its calls, unless noted: active means hit-call score of the fitted dose curve at least 0.9, where 1 is the maximum; inconclusive means response in the unintended direction; inactive means score below 0.9.
Tests used:
[1] = molecular target: Retinoic acid receptor RXR-alpha (Homo sapiens) (UniProt P19793); assay: OT_NURR1_NURR1RXRa_0480: Odyssey Thera (OT) 8-hour HEK293T Protein Complementation Assay for Nurr1/retinoid X receptor (RXR) (AID 2283385)
Procedure, shortened: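 Interaction of bait and prey reconstitutes a functional reporter, whose fluorescence was measured in HEK293T cells dosed with compound for 8 hours. Signal gain relative to DMSO defined the single endpoint.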

[2] = molecular target: Retinoic acid receptor RXR-alpha (Homo sapiens) (UniProt P19793); assay: OT_NURR1_NURR1RXRa_1440: Odyssey Thera (OT) 24-hour HEK293T Protein Complementation Assay for Nurr1/retinoid X receptor (RXR) (AID 2283386)
Procedure, shortened: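 Steps: fragment-tagged Nurr1 and RXRα expressed in HEK293T; compounds added; after 24 h, complemented reporter quantified by fluorescence intensity; signal increase over DMSO fitted as the single endpoint.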

[3] = molecular target: Peroxisome proliferator-activated receptor gamma (Homo sapiens) (UniProt P37231); assay: OT_PPARg_PPARgSRC1_0480: Odyssey Thera (OT) 8-hour Protein-Complementation Assay for Peroxisome Proliferator-activated Receptor Gamma / SRC-1 Co-activator (AID 2283387);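 further: nuclear to cytoplasmic split Venus YFP fluorescence ratio reporting PPARg SRC-1 interaction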
Procedure, shortened: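 Read-out: 488 nm N/C fluorescence ratio from complemented Venus YFP fragments, ≥350 cells per image, gain-of-signal fitted against DMSO baseline. Fusions of PPARg/SRC-1 with IFP1/IFP2 expressed transiently in HEK293T; compounds applied 8 h.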

[4] = molecular target: Peroxisome proliferator-activated receptor gamma (Homo sapiens) (UniProt P37231); assay: OT_PPARg_PPARgSRC1_1440: Odyssey Thera (OT) 24-hour Protein-Complementation Assay for Peroxisome Proliferator-activated Receptor Gamma/ SRC-1 Co-activator (AID 2283388);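 further: nuclear to cytoplasmic ratio of reconstituted Venus YFP fluorescence in fixed imaged cells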
Procedure, shortened: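 Transient HEK293T, YFP fragments 1-158/159-239 (mutant IFP1/IFP2) fused to PPARg/SRC-1; 24 h dosing; fix 4% formaldehyde, Draq5; Opera imaging 488/635 nm; N/C ratio, gain vs DMSO.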

[5] = CEETOX_H295R_11DCORT: CeeTox H295R High-throughput Steroidogenesis Assay for 11-Deoxycortisol (11DCORT) (AID 2283432; active means hit-call score of the fitted dose curve at least 0.9, where 1 is the maximum; inactive means score below 0.9;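 on AC50: 11-deoxycortisol secreted into the medium measured by LC-MS/MS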); details: actives raise or lower the signal
Procedure, shortened: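 H295R cells; 10 uM forskolin prestim 48 h; compound in 0.1% DMSO 48 h; media extracted with MTBE; 11-deoxycortisol by LC-MS/MS, 7-point standard curve; gain/loss vs DMSO baseline; viability by MTT in same wells.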

[6] = CEETOX_H295R_OHPREG: CeeTox H295R High-throughput Steroidogenesis Assay for OH-Pregnenolone (OHPREG) (AID 2283434; active means hit-call score of the fitted dose curve at least 0.9, where 1 is the maximum; inactive means score below 0.9); details: actives raise or lower the signal
Procedure, shortened: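 Secreted 17alpha-hydroxypregnenolone measured by HPLC-MS/MS after liquid-liquid extraction. Human adrenal H295R cells received 48 h forskolin (10 uM) stimulation before 48 h chemical exposure at 0.1% final DMSO; MTT viability in same wells; bidirectional fit against DMSO.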

[7] = CEETOX_H295R_OHPROG: CeeTox H295R High-throughput Steroidogenesis Assay for OH-Progesterone (OHPROG) (AID 2283435; active means hit-call score of the fitted dose curve at least 0.9, where 1 is the maximum; inactive means score below 0.9;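 on AC50: 17alpha-hydroxyprogesterone secreted into medium measured by HPLC-MS/MS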); details: actives raise or lower the signal
Procedure, shortened: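 Steps: seed H295R cells and adhere overnight; stimulate with 10 uM forskolin for 48 h; replace with chemical-containing medium (0.1% DMSO) for 48 h; extract medium with MTBE; quantify 17alpha-hydroxyprogesterone by reverse-phase C18 HPLC-MS/MS against a 7-point curve.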

[8] = CEETOX_H295R_ANDR: CeeTox H295R High-throughput Steroidogenesis Assay for Androstenedione (ANDR) (AID 2283436; active means hit-call score of the fitted dose curve at least 0.9, where 1 is the maximum; inactive means score below 0.9); details: actives raise or lower the signal
Procedure, shortened: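 Medium from 48 h chemical-treated H295R adrenal cells was extracted with MTBE and androstenedione measured by LC-MS/MS. Activity was fit in both directions relative to DMSO. Cytotoxic concentrations were re-tested after dilution until MTT viability reached ≥70%.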

[9] = CEETOX_H295R_CORTIC: CeeTox H295R High-throughput Steroidogenesis Assay for Corticosterone (CORTIC) (AID 2283437; active means hit-call score of the fitted dose curve at least 0.9, where 1 is the maximum; inactive means score below 0.9); details: actives raise or lower the signal
Procedure, shortened: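 Medium corticosterone was quantified by tandem mass spectrometry following 48 hours of chemical exposure (0.1% DMSO) in human H295R cells previously stimulated 48 hours with 10 uM forskolin. Viability checked by MTT; chemicals diluted and retested when viability fell below 70%.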

[10] = CEETOX_H295R_CORTISOL: CeeTox H295R High-throughput Steroidogenesis Assay for Cortisol (AID 2283438; active means hit-call score of the fitted dose curve at least 0.9, where 1 is the maximum; inactive means score below 0.9;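 further: cortisol secreted into medium quantified by LC-MS/MS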); details: actives raise or lower the signal
Procedure, shortened: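 Cortisol synthesis by H295R cells is measured 48 h after chemical dosing, following a 48 h stimulation with 10 uM forskolin. Hormone is extracted and quantified by HPLC-MS/MS, and activity is fitted bidirectionally against the DMSO control.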

Sequence of Peroxisome proliferator-activated receptor gamma (Homo sapiens) (P37231 whole entry, looked up, the tested form may be a part): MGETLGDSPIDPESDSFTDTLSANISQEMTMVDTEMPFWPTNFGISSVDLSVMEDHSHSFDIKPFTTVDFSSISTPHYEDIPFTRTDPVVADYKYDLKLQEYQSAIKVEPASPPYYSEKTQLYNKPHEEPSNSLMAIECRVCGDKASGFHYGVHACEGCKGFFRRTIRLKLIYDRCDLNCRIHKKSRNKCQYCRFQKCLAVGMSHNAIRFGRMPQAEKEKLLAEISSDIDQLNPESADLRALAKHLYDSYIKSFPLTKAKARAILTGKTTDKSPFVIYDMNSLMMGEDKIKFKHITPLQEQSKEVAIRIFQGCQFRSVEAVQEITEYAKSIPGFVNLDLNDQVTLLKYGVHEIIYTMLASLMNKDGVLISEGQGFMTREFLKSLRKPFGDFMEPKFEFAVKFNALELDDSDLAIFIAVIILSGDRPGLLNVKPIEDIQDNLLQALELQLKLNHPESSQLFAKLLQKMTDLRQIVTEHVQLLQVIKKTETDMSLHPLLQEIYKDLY
Sequence of Retinoic acid receptor RXR-alpha (Homo sapiens) (P19793 whole entry, looked up, the tested form may be a part): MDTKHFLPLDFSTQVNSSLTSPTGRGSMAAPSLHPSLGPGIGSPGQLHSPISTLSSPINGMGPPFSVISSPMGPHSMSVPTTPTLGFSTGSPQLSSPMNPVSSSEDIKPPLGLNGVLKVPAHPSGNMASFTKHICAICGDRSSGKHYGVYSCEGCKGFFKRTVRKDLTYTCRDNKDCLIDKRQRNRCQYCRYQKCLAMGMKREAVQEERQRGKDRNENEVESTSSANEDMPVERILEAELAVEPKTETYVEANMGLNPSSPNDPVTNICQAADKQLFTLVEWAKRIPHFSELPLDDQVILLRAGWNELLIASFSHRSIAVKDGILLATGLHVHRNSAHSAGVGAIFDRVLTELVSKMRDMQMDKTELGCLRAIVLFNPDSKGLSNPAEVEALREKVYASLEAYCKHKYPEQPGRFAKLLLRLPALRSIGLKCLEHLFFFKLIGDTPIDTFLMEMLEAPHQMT

Clc1nc(Cl)c(Cl)c(Cl)c1Cl
outcome [1]: inactive
outcome [2]: inactive
outcome [3]: inactive
outcome [4]: inactive

Cc1ccc(O)cc1
outcome [1]: inactive
outcome [2]: inactive
outcome [3]: inactive
outcome [4]: inactive
outcome [5]: inactive
outcome [6]: inactive
outcome [7]: inactive
outcome [8]: inactive
outcome [9]: inactive
outcome [10]: inactive

CC(C)=CCC/C(C)=C\CO
outcome [1]: inactive
outcome [2]: inactive
outcome [3]: inactive
outcome [4]: inactive

CCCN(C1CCN(C(=O)C2CCNCC2)CC1)[C@@H]1CCc2ccc(OC)cc2C1
AC50 [1]: 87.3 µM (active)
AC50 [2]: 64.8 µM (active)
outcome [3]: inactive
outcome [4]: inactive

O=C(NS(=O)(=O)/C=C/c1ccccc1)c1ccc(F)cc1Cl
AC50 [1]: 27.4 µM (active)
AC50 [2]: 15.2 µM (active)
outcome [3]: inactive
AC50 [4]: 50 µM (active)

C=CC(=C)CCC=C(C)C
outcome [1]: inactive
outcome [2]: inactive
outcome [3]: inactive
outcome [4]: inactive

CCn1nc(Cc2ccccc2)cc1C1CCN(C[C@H]2C[C@H](N(C)[C@@H](C(=O)O)C(C)C)C[C@@H]2c2cccc(F)c2)CC1
outcome [1]: inactive
outcome [2]: inactive
outcome [3]: inactive
outcome [4]: inactive

CCOCCOCCOCCO
outcome [1]: inactive
outcome [2]: inactive
outcome [3]: inactive
outcome [4]: inactive

COc1ccc2sc(C(=O)Nc3nnn[nH]3)c(OC(C)C)c2c1
outcome [3]: inactive
outcome [4]: inactive

CCCC(=O)OCC
outcome [2]: inactive
outcome [3]: inactive
outcome [4]: inactive

CCCCCCCCCCCCCCCO
outcome [1]: inactive
outcome [2]: inactive
outcome [3]: inactive
outcome [4]: inactive
outcome [6]: inactive
outcome [7]: inactive

Fc1ccccc1[C@@H](F)COC1CCC(Nc2ncnc3[nH]ncc23)CC1 (stereo not given in full)
outcome [1]: inactive
outcome [3]: inactive
outcome [4]: inactive
AC50 [5]: 5 µM (active)
AC50 [6]: 5 µM (active)
AC50 [7]: 3.91 µM (active)
outcome [8]: inactive
AC50 [9]: 1.41 µM (active)
AC50 [10]: 5 µM (active)

C=CCCCCCCCCC(=O)O
outcome [1]: inactive
outcome [2]: inactive
outcome [3]: inactive
outcome [4]: inactive
outcome [5]: inactive
AC50 [6]: 36.5 µM (active)
outcome [7]: inactive
outcome [9]: inactive
outcome [10]: inactive

CC[C@H](C)C(=O)O[C@H]1C[C@@H](C)C=C2C=C[C@H](C)[C@H](CC[C@@H]3C[C@@H](O)CC(=O)O3)[C@H]21
outcome [1]: inactive
outcome [2]: inactive
outcome [3]: inactive
outcome [4]: inactive
AC50 [5]: 2.84 µM (active)
AC50 [6]: 0.026 µM (active)
AC50 [7]: 2.96 µM (active)
AC50 [9]: 0.094 µM (active)
outcome [10]: inactive

CC(C)CC(C)(O)C#CC(C)(O)CC(C)C (stereo not given)
outcome [1]: inactive
outcome [3]: inactive
outcome [4]: inactive
AC50 [5]: 68.2 µM (active)
outcome [6]: inactive
outcome [7]: inactive
outcome [9]: inactive
outcome [10]: inactive

CCN(C(=O)c1cc(C)cc(OC[C@H](C)Nc2ccncc2)c1)C(C)C
outcome [3]: inactive
outcome [4]: inactive

CC1=CC(=O)CC(C)(C)C1
outcome [1]: inactive
outcome [2]: inactive
outcome [3]: inactive
outcome [4]: inactive
outcome [5]: inactive
outcome [6]: inactive
outcome [7]: inactive
outcome [9]: inactive
outcome [10]: inactive

O=C(O)c1cccc(N(Cc2cccnc2)c2ccc(OC(F)F)c(OC(F)F)c2)c1
AC50 [1]: 29.4 µM (active)
AC50 [2]: 32.4 µM (active)
outcome [3]: inactive
outcome [4]: inactive
outcome [6]: inactive
AC50 [7]: 7.82 µM (active)
outcome [8]: inactive

Cn1c(=O)cc(Oc2ccc(F)cc2F)c2cnc(NCC(C)(C)O)nc21
outcome [2]: inactive
outcome [3]: inactive
outcome [4]: inactive
AC50 [5]: 8.38 µM (active)
outcome [6]: inactive
outcome [7]: inactive
outcome [9]: inactive
outcome [10]: inactive

O=c1[nH]c2ccc(S(=O)CCN3CCC(Cc4ccc(F)cc4)CC3)cc2o1 (stereo not given)
outcome [1]: inactive
outcome [2]: inactive
outcome [3]: inactive
outcome [4]: inactive
AC50 [5]: 5.59 µM (active)
AC50 [6]: 3.63 µM (active)
AC50 [7]: 5.68 µM (active)
AC50 [9]: 1.56 µM (active)
AC50 [10]: 6.88 µM (active)

COc1cccc(-c2ccc(/C=C\CN3CCCCCC3)cc2Cl)c1
AC50 [1]: 10.3 µM (active)
outcome [3]: inactive
outcome [4]: inactive
outcome [5]: inactive
outcome [6]: inactive
outcome [7]: inactive
outcome [9]: inactive
outcome [10]: inactive

Nc1ccc(Nc2ccccc2)cc1
outcome [1]: inactive
outcome [2]: inactive
outcome [3]: inactive
outcome [4]: inactive
outcome [5]: inactive
AC50 [6]: 83.7 µM (active)
AC50 [7]: 13.9 µM (active)
outcome [9]: inactive
AC50 [10]: 65.8 µM (active)

CC(=O)c1ccc2c(c1)[C@H](NC(=O)c1ccc(F)cc1)[C@@H](O)C(C)(C)O2
outcome [3]: inactive
outcome [4]: inactive

CCCCCCc1ccc(O)cc1O
outcome [1]: inactive
outcome [3]: inactive
outcome [4]: inactive

CCOC(=O)c1ccc(C2CCC(NC[C@H](O)COc3ccc(O)c(NS(C)(=O)=O)c3)CC2)cc1 (stereo not given in full)
AC50 [2]: 10.4 µM (active)
outcome [3]: inactive
outcome [4]: inactive
AC50 [5]: 2.78 µM (active)
AC50 [6]: 2.95 µM (active)
AC50 [7]: 5.6 µM (active)
AC50 [9]: 9.35 µM (active)
outcome [10]: inactive

CC[C@H]1CC[C@H](NCc2cc3c(cc2OC)[C@H]2C[C@H]2C(=O)N3C)[C@H](c2ccccc2)N1
outcome [1]: inactive
outcome [2]: inactive
outcome [3]: inactive
outcome [4]: inactive
outcome [5]: inactive
outcome [6]: inactive
outcome [7]: inactive
outcome [9]: inactive
outcome [10]: inactive

O=C1CCCCCN1
outcome [3]: inactive
outcome [4]: inactive

CC(C)=CCCC(C)=CC=O
outcome [1]: inactive
outcome [2]: inactive
outcome [3]: inactive
outcome [4]: inactive
outcome [5]: inactive
outcome [6]: inactive
outcome [7]: inactive
AC50 [9]: 78.6 µM (active)
AC50 [10]: 75 µM (active)

CCC(C)(C)C(=O)O[C@H]1C[C@@H](C)C=C2C=C[C@H](C)[C@H](CC[C@@H]3C[C@@H](O)CC(=O)O3)[C@H]21
outcome [1]: inactive
outcome [2]: inactive
outcome [3]: inactive
outcome [4]: inactive
AC50 [5]: 0.338 µM (active)
outcome [6]: inactive
AC50 [7]: 0.809 µM (active)
outcome [9]: inactive
outcome [10]: inactive

CCOc1cccc(-n2cc(C(=O)N3CCN(c4cc(C(=O)O)c5ccccc5c4)CC3)nc2-c2ccc(C)cc2)c1
outcome [3]: inactive
outcome [4]: inactive
outcome [5]: inactive
outcome [6]: inactive
outcome [7]: inactive
outcome [8]: inactive
outcome [9]: inactive
outcome [10]: inactive

Cc1c(-c2cccnc2)c2ccccc2n1CCCCC(=O)O
outcome [1]: inactive
outcome [3]: inactive
outcome [4]: inactive
outcome [6]: inactive
outcome [7]: inactive

CCc1cc(SCc2sc(-c3ccc(C(F)(F)F)cc3)nc2CN2CCN(c3ccc(OC)cc3)CC2)ccc1OCC(=O)O
AC50 [3]: 345 nM (active) and 1.09 µM (active)
AC50 [4]: 723 nM (active) and 1.02 µM (active)

CC(C)CCO
outcome [2]: inactive
outcome [3]: inactive
outcome [4]: inactive

CCCCCCCCO
outcome [2]: inactive
outcome [3]: inactive
outcome [4]: inactive
outcome [5]: inactive
outcome [7]: inactive
outcome [10]: inactive

CC(C)CCCCCCCOC(=O)CCCCC(=O)OCCCCCCCC(C)C
outcome [2]: inactive
outcome [3]: inactive
outcome [4]: inactive

CCCCCCCCCCCCc1ccccc1
outcome [3]: inactive
outcome [4]: inactive

CC(C)(O)c1coc(S(=O)(=O)NC(=O)Nc2c3c(cc4c2CCC4)CCC3)c1
outcome [1]: inactive
outcome [2]: inactive
outcome [3]: inactive
outcome [4]: inactive
outcome [5]: inactive
outcome [6]: inactive
AC50 [7]: 10.4 µM (active)
outcome [9]: inactive
outcome [10]: inactive

COc1ccc(-n2nc(C(F)F)cc2-c2ccc(S(C)=O)cc2)cc1 (stereo not given)
outcome [1]: inactive
outcome [2]: inactive
outcome [3]: inactive
outcome [4]: inactive
outcome [5]: inactive
outcome [6]: inactive
outcome [7]: inactive
outcome [9]: inactive
outcome [10]: inactive

Reference: PubChem BioAssay (EPA / NIEHS)
